Results on 95 compounds are retold here after PubChem BioAssay AID504332 (National Center for Advancing Translational Sciences (NCATS), 2011).

Several values for one entry are separate records, joined by “and”; a condition that tells them apart may be missing. Equal entries are not always repeated. About 31,000 (8.9%) of roughly 350,000 compounds were called active. Where a call stands in place of a potency, no number is given. Another 15% or so got no clear call; they are omitted. The call rests on the fitted dose curve; in most records, active means well fitted inhibition curve with a large enough effect; inconclusive means small, poorly fitted or top-dose-only effect; inactive means no such curve, though single readings can be large or run the other way. Only a selection was taken, and actives are over-represented in it overall. The source holds several records for some structures; these can differ, active in one and inactive in another.
Potency means the concentration at half of the fitted maximal effect.

Sequence of Histone-lysine N-methyltransferase EHMT2 (Homo sapiens) (Q96KQ7 913-1193 limits assumed): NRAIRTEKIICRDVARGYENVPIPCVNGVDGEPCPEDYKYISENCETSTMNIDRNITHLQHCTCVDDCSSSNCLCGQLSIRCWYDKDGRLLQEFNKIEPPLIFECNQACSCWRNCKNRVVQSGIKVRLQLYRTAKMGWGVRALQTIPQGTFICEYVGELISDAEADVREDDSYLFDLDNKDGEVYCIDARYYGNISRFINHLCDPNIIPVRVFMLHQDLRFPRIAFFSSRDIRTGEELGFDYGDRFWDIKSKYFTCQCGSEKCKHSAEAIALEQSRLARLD

The assay concerns the target Histone-lysine N-methyltransferase EHMT2 (Homo sapiens) (UniProt Q96KQ7). The assay can be described thus: qHTS Assay for Inhibitors of Histone Lysine Methyltransferase G9a. Further: nearly all actives have a fitted effect of over 75% in size. Particulars: G9a H3K9 monomethylation, AlphaScreen, 2 h; series mostly up to 59 µM. In outline:
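G9a (20 nM) was preincubated 15 min with compound, then reacted 2 h at room temperature with 500 nM biotin-H3K9 peptide and 20 µM SAM. Monomethyl-H3K9 detected by AlphaScreen using anti-H3K9me1 antibody.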
For the compound `CC(C)(C)c1ccc(C(=O)Nc2ccc3c(c2)CCCN3C(=O)c2cccs2)cc1`, the Potency entry was “inactive”.
Still for that read-out and setting: in the case of `Cc1cc(S(=O)(=O)N2CCOCC2)ccc1OCC(=O)Nc1cccc(C(F)(F)F)c1` it was “inactive”.
Consider `Cc1ccccc1N1C(=O)C2ON(c3ccccc3)C(c3ccncc3)C2C1=O` (stereo not given), for which the Potency is 44.7 µM (active).
As for `O=C(Nc1cccc(C(F)(F)F)c1)c1cnccn1`, the Potency entry is “inactive”.
Same read-out and setting: in the case of `COc1ccccc1Nc1c2c(nc3ccc(NC(=O)/C=C/c4cc(OC)c(OC)c(OC)c4)cc13)CCCC2` it was 14.1 µM (active); in that of `COc1cc(C)c(C)cc1S(=O)(=O)N1CCCc2ccccc21`, “inactive”; in that of `COc1cc([N+](=O)[O-])ccc1NC(=O)CN1CCCC1`, “inactive”.
In the case of `Cn1c(S(=O)(=O)O)nc2ccccc21`, the Potency entry was “inactive”.
Consider `CCCC(=O)NC(=S)Nc1ccc(CN2CCOCC2)cc1`, for which the Potency result is “inactive”.
Consider `N#Cc1ccccc1S(=O)(=O)N1CCN(Cc2c(O)ccc3ccccc23)CC1`, for which the activity, negative = inhibition was -0.103% [at 2.33 µM] (inactive).
As for `O=C(NCC1CCCO1)c1ccc(S(=O)(=O)Nc2ccc(F)cc2)cc1` (stereo not given), the Potency entry is “inactive”.
`CC1C(=O)Nc2ccc(S(=O)(=O)N3CCN(c4ccccc4F)CC3)cc2NC1=O` (stereo not given): the Potency entry was “inactive”.
Still for that read-out and setting: for `O=S(=O)(O)Oc1c[nH]c2ccccc12` the value was 2.51 µM (active).
On the same count and under the same terms, for `Cc1ccc(C)c(N2CCN(C(=O)Cn3ncc4c(=O)oc5ccc(C)cc5c43)CC2)c1` the value was “inactive”.
Still for that read-out and setting: in the case of `COc1ccc(CCNc2nc3c(-c4cccc(F)c4)nnn3c3ccccc23)cc1OC` it was “inactive”.
For `O=C1C(Cc2ccc(O)cc2)NC(=S)N1Cc1ccccc1` (stereo not given), the Potency result is “inactive”.
For `N#Cc1cccc(NC(=O)C2CCCN(C(=O)c3ccc(Cl)cc3)C2)c1` (stereo not given), the activity, negative = inhibition is 10.9% [at 12.7 µM] (inactive).
For `O=C(Cn1nc([N+](=O)[O-])nc1Br)NC1CCCCC1`, the activity, negative = inhibition is -0.489% [at 102 µM] (inactive).
For `O=C(CCc1ccccc1)NCCc1cccs1`, the activity, negative = inhibition was 31.8% [at 102 µM] (inactive).
For the compound `OC(C#CCN1CCOCC1)(c1ccccc1)C1CCCCC1` (stereo not given), the Potency result was “inactive”.
On to `COCCNC(=S)N(Cc1cccnc1)Cc1ccc(OC)c(OC)c1`, for which the Potency result is “inactive”.
The same measure, in the same setting: for `Cc1ccc(C)c(NC(=O)c2ccc3nccnc3c2)c1` the value was “inactive”; for `Cc1ccc(-n2cnc3cc(C(=O)NCCC4=CCCCC4)ccc32)cc1Cl`, “inactive”.
The same measure, in the same setting: in the case of `Cc1cccc(-c2nc(CS(=O)CC(=O)NC(C)CCc3ccccc3)c(C)o2)c1` (stereo not given) it was “inactive”; in that of `CN1c2ccc(Cl)cc2-c2nc(SCC(=O)Nc3cc(F)ccc3F)ncc2S1(=O)=O`, “inactive”.
Take `CCOC(=O)c1c(C)[nH]c(CCC(=O)Nc2ccc(OC)c(OC)c2)c1C`: the Potency result is “inactive”.
On the same count and under the same terms, in the case of `CCOc1cc(CNC(=O)c2sc3ncnc(N(C)C4CCCCC4)c3c2C)ccc1OC` it was “inactive”.
Still for that read-out and setting: for `CCN1CCC2(CC1)N=C(c1ccc(F)cc1)C(=S)N2C(=O)c1ccc(C)cc1` the value was 10 µM (active); for `Cc1ccc(NC(=O)CN(C)C(=O)COC(=O)C(C)(C)Oc2ccc(Cl)cc2)cc1`, “inactive”.
Same read-out and setting: for `CCc1ccc(-n2nnc(-c3nc(-c4ccccc4)no3)c2C)cc1` the value was “inactive”; for `CCN(CCCNC(=O)c1cc(Nc2ccc(OC)cc2)nc2ccccc12)c1cccc(C)c1`, “inactive”; for `O=C(O)C1OC(C(=O)O)C2C1C(F)(F)C2(F)F` (stereo not given), 39.8 µM (active).
On to `CCc1ccc(CNC(=O)C2CCN(c3nnc(C)c4c(C)n(-c5ccc(C)cc5)nc34)CC2)cc1`, for which the Potency result is “inactive”.
As for `Cc1ccc(O)c(/C=N/NC(=O)COc2ccc3c(C)cc(=O)oc3c2)c1`, the activity, negative = inhibition is 14% [at 102 µM] (inactive).
`CCC(C)NC(=O)c1ccc(NC(=O)CC2SC(N3CCCCC3)=NC2=O)cc1` (stereo not given): the activity, negative = inhibition was -0.745% [at 12.7 µM] (inactive).
Regarding `O=C1c2cccc3cccc(c23)C(=O)N1CCCCCc1n[nH]c(=S)o1`, the Potency was 2.51 µM (active).
In the case of `COc1cccc2c1cc1c(=O)n(CC(=O)N3CCN(c4cccc(Cl)c4)CC3)nc(C)n12`, the Potency entry was “inactive”.
Take `O=C(c1ccc2c(c1)N(Cc1ccc(F)cc1)C(=O)c1ccccc1S2(=O)=O)N1CCN(c2ccccn2)CC1`: the Potency entry was “inactive and 22.4 µM (active)”.
On the same count and under the same terms, in the case of `CCNC(=S)NNC(=O)C1CCN(Cc2ccccc2)CC1` it was “inactive”; in that of `CC(=O)c1ccc(NS(=O)(=O)c2ccc(-c3cc(C)no3)s2)cc1`, “inactive”.
Regarding `CC1CCCC(NC(=O)CSc2nccn2C)C1C` (stereo not given), the Potency was 15.8 µM (active).
On to `O=C(COC(=O)c1ccccc1Cl)NC1CCCCCCC1`, for which the activity, negative = inhibition is 6.1% [at 0.501 µM] (inactive).
Consider `COC(=O)c1ccccc1NC(=O)Cn1c(=O)n(-c2cccc(C(F)(F)F)c2)c(=O)c2c(C)c(C)sc21`, for which the Potency entry is “inactive”.
Same read-out and setting: in the case of `COc1ccccc1-c1nnc(C2CCN(C(=O)c3ccc(Cl)cc3)CC2)o1` it was “inactive”; in that of `CCOC(=O)C(C)n1cnc2c(nnn2-c2cccc(OC)c2)c1=O` (stereo not given), “inactive”; in that of `CCCOc1ccc(C2=CSC3=NCCN23)cc1Cl`, “inactive”.
Turning to `CCN(CC)c1ccc(/C=N/NC(=O)CNC(=O)c2cccs2)cc1`, the Potency is 50.1 µM (active).
On the same count and under the same terms, for `O=C(O)CC1S/C(=N\N=C/c2ccccc2O)N(c2ccc(O)cc2)C1=O` (stereo not given) the value was “inactive”.
For `CC(OC(=O)CN1C(=O)COc2ccccc21)C(=O)NCc1ccc(F)cc1` (stereo not given), the Potency result is “inactive”.
For the compound `CC(=O)c1ccc(N2CCN(c3nc4c(S(=O)(=O)c5ccccc5)nnn4c4ccc(Cl)cc34)CC2)cc1`, the Potency entry was “inactive”.
In the case of `O=C(CN1CCOCC1)Nc1ccccc1`, the activity, negative = inhibition was 41.4% [at 12.7 µM] (inactive).
Same read-out and setting: in the case of `CC1(C)O[C@H]2CC(=O)OCC23[C@H]2CC[C@@]4(C)[C@H](c5ccoc5)OC(=O)[C@H]5O[C@]54[C@]2(C)C(=O)C[C@@H]13` (stereo not given in full) it was 12.6% [at 12.7 µM] (inactive).
As for `C(=N/N1CCN(c2ccccc2)CC1)/c1cccs1`, the Potency was 10 µM (active).
Same read-out and setting: for `O=C(/C=C/c1ccccc1)Nc1cc(-c2nc3cc(Cl)ccc3o2)ccc1Cl` the value was “inactive”; for `COCCCN(C(=O)CSCc1ccc(C)cc1)c1c(N)n(Cc2ccccc2)c(=O)[nH]c1=O`, “inactive”.
Take `CCOc1c(CNCc2ccc(C(=O)O)cc2)cccc1OC`: the Potency result was “inactive”.
In the case of `O=[N+]([O-])c1ccc2nc(-c3ccccn3)[nH]c2c1`, the activity, negative = inhibition was 3.58% [at 102 µM] (inactive).
Turning to `Cc1[nH]c2ccccc2c1/C=C(/C#N)C(=O)NC(C)C`, the Potency entry is “inactive”.
The same measure, in the same setting: in the case of `C=CCn1c(SCC(=O)NC23CC4CC(CC(C4)C2)C3)nc(O)cc1=O` it was “inactive”.
Still for that read-out and setting: in the case of `COc1ccc(N2CCN(C(=S)Nc3ccc(S(N)(=O)=O)cc3)CC2)cc1` it was 8.91 µM (active); in that of `CCOc1ccc(CNC(=O)c2cc(=O)[nH]c3ccc(S(=O)(=O)N4CCCCC4)cc23)cc1`, “inactive”.
Still for that read-out and setting: for `CN(C(=O)CN(CCO)CC(=O)N(C)C(C)(C)Cc1ccccc1)C(C)(C)Cc1ccccc1` the value was “inactive”.
With `O=C(CN1C(=O)NC2(CCCCC2)C1=O)N1CCN(C(=O)c2cccs2)CC1`, the activity, negative = inhibition is -17% [at 2.33 µM] (inactive).
With `Cc1cccc(C2c3[nH]c4ccccc4c3CCN2C(=O)c2cc(-c3cccn3C)n[nH]2)n1` (stereo not given), the Potency is 28.2 µM (active).
Still for that read-out and setting: in the case of `O=C(NCc1cccnc1)C(=O)NCC(c1cccnc1)N1CCN(c2ccccc2)CC1` (stereo not given) it was “inactive”; in that of `Cc1c(C(=O)Nc2ccccn2)oc2ccc(Br)cc12`, “inactive”; in that of `CCOCCCNC(=O)C(NC(=O)CNC(=O)c1ccccc1)c1ccc(C)cc1` (stereo not given), “inactive”.
In the case of `OCC[C@H]1C[C@@H](O)[C@H](O)[C@@]2(OCCc3ccccc32)O1`, the activity, negative = inhibition was -2.06% [at 2.33 µM] (inactive).
As to `Cc1c(Cl)cccc1NC(=O)N1CCN(C(=O)c2nsc3ccccc23)CC1`, the Potency result was “inactive”.
`C[C@]1(C(=O)NCCc2c[nH]c3ccccc23)C=C[C@@H](Cc2ccccc2)N1C(=O)c1ccccc1`: the Potency was 50.1 µM (active).
As for `CN(C)CCNC(=O)c1[nH]nc2c1CCc1ccccc1-2`, the Potency is 44.7 µM (active).
Same read-out and setting: in the case of `COc1ccc(S(=O)(=O)NCCc2c[nH]c3ccccc23)cc1OC` it was “inactive”.
On the same count and under the same terms, for `COc1ccc(OCc2cn3c(C)cc(C)nc3n2)cc1` the value was “inactive”.
With `COc1ccc(CN2CCCCC2C)cc1OC` (stereo not given), the activity, negative = inhibition was 4.38% [at 102 µM] (inactive).
Take `O=C(CN1C(=O)c2cccc3cccc1c23)Nc1ccccc1`: the Potency result was “inactive”.
`Cc1ccc(N/C=C/C(=O)c2ccccc2)cc1C`: the Potency entry was “inactive”.
On to `Oc1ccc(Cn2cc[nH]c2=S)cc1`, for which the Potency is 3.16 µM (active) and 2.99 µM (active).
Regarding `Cc1ccc(NC(=O)Nc2sc3nc4n(c(=O)c3c2C)CCC(C)CC4)c(Cl)c1` (stereo not given), the Potency entry is “inactive”.
As to `CCOC(=O)/C=C/C(=O)OCC(=O)NC(c1ccccc1)c1ccccc1`, the Potency entry is “inactive”.
The same measure, in the same setting: in the case of `COc1ccc(NC(=O)CCN2CCN(CCO)CC2)cc1` it was “inactive”.
Take `COC(=O)CCc1sc(Nc2ccc(Br)cc2)nc1-c1ccc(OC)cc1`: the Potency is 35.5 µM (active).
With `CN1C(=O)/C(=C\c2cc(Br)cs2)c2ccccc21`, the Potency is 10 µM (active).
`Cc1ccc(CCN2CC(C(=O)O)CC2=O)cc1` (stereo not given): the Potency result is “inactive”.
On to `Cc1ccc(S(=O)(=O)N/N=C\c2cc3c(cc2[N+](=O)[O-])OCO3)cc1`, for which the Potency was 5.62 µM (active).
The same measure, in the same setting: for `COc1ccc(OC)c(CNC(=O)Cn2nc(C)c3c(C)n(-c4ccccc4)nc3c2=O)c1` the value was “inactive”; for `CCOC(=O)c1c(NC(=S)NC)sc2c1CCCC2`, 11.2 µM (active).
Same read-out and setting: in the case of `CCn1c(SCC(=O)Nc2nc(C)cs2)nnc1C(C)NC(=O)c1ccccc1` (stereo not given) it was “inactive”.
As to `COc1ccccc1OCC(=O)Nc1ccccc1C(=O)NC1CC1`, the activity, negative = inhibition was -4.61% [at 0.501 µM] (inactive).
As to `CC(C)CCN(C(=O)Nc1ccc(Cl)c(Cl)c1)C(C)c1cccs1` (stereo not given), the Potency result was “inactive”.
Still for that read-out and setting: for `Clc1nc(NC2CCCC2)nc(N2CCOCC2)n1` the value was “inactive”; for `CCC(=C/c1sc2ccc3ccccc3c2[n+]1C)/C=C1\Sc2ccc3ccccc3c2N1C`, 3.16 µM (active).
For the compound `CCOC(=O)c1cc(Sc2ccccc2N)cc(C(=O)OCC)n1`, the Potency result is “inactive”.
Take `COc1ccccc1-n1c(CNC(=O)c2ccccc2)nnc1SCC(=O)Nc1nnc(C)s1`: the activity, negative = inhibition is -4.37% [at 102 µM] (inactive).
With `N#CCCN(C(=O)COC(=O)C1CCN(c2ccc(C(F)(F)F)cn2)CC1)c1ccc(F)cc1`, the Potency entry is “inactive”.
In the case of `O=C(O)C1CCCN1S(=O)(=O)c1ccc2c(c1)CCC2` (stereo not given), the Potency is 56.2 µM (active).
